Data as given in PubChem BioAssay AID743135 (Broad Institute, 2013).
Results filed as inconclusive are left out. Active and inactive are the calls of the source.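 The calls were made as follows: active = fitted drop in cell viability signal with half-maximal potency at most twice the top valid dose; inconclusive = flat fit with a 30 to 70% drop, or poor fit; inactive = opposite direction, flat within 30%, or potency beyond limit.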

test: HEK293T viability reduction – cell-based, ATP luminescence, dry powder, Set3, 50 µM top, cytotoxicity control, dose response (AID 743135); settings: CellTiter-Glo ATP luminescence, 72 h; series mostly up to 50 µM; activity change, negative = cytotoxicity: at the top concentration

Structure (SMILES) | activity change, negative = cytotoxicity | outcome
Cc1c(C(=O)O)sc2nc(/C=C/c3ccc(O)cn3)[nH]c(=O)c12 | 6.21% [at 1.2 µM] (inactive) | 
Cc1c(C(=O)O)sc2nc(/C=C/c3cccc(N)c3)[nH]c(=O)c12 | -3.83% (inactive) | 
Cc1c(C(=O)O)sc2nc(/C=C/c3cccc([N+](=O)[O-])c3)[nH]c(=O)c12 | 12.3% (inactive) | 
Cc1c(C(=O)O)sc2nc(/C=C/c3cnc4ccccc4c3)[nH]c(=O)c12 | -23.6% (inactive) | 
Cc1c(C(=O)O)sc2nc(/C=C/c3cccnc3)[nH]c(=O)c12 | -11% (inactive) | 
Cc1c(C(=O)O)sc2nc(/C=C/c3cccc(N4CCOCC4)n3)[nH]c(=O)c12 | 0.269% (inactive) | 
Cc1c(C(=O)O)sc2nc(/C=C/c3ccccc3)[nH]c(=O)c12 | 4.18% (inactive) | 
Cc1c(C(=O)O)sc2nc(/C=C/c3ccnc4ccccc34)[nH]c(=O)c12 | 0.42% (inactive) | 
Cc1c(C(=O)O)sc2nc(/C=C/c3cccc(C(=O)O)c3)[nH]c(=O)c12 | -4.26% (inactive) | 
Cc1c(C(=O)O)sc2nc(/C=C/c3cccc(=O)[nH]3)[nH]c(=O)c12 | -5.21% (inactive) | 
Cc1c(C(=O)O)sc2nc(/C=C/c3cccc(O)c3)[nH]c(=O)c12 |  | inactive
Cc1c(C(=O)O)sc2nc(/C=C/c3cc4ccccc4cn3)[nH]c(=O)c12 | 19.6% (inactive) | 
Cc1c(C(=O)O)sc2nc(/C=C/c3cccc(N4CCNCC4)c3)[nH]c(=O)c12 | -0.926% (inactive) | 
Cc1c(C(=O)O)sc2nc(CCc3cccc(O)c3)[nH]c(=O)c12 | 0.17% (inactive) | 
Cc1c(C(=O)O)sc2nc(/C=C/c3cccc(OC(F)(F)F)c3)[nH]c(=O)c12 | -12% (inactive) | 
Cc1c(C(=O)O)sc2nc(/C=C/c3ccc4[nH]ccc4n3)[nH]c(=O)c12 | -5.92% [at 12 µM] (inactive) | 
COc1cccc(/C=C/c2nc3sc(C(=O)O)c(C)c3c(=O)[nH]2)c1 | 2.64% (inactive) | 
Cc1c(C(=O)O)sc2nc(/C=C/c3ccc4ccccc4c3)[nH]c(=O)c12 | 7.22% (inactive) | 
Cc1c(C(=O)O)sc2nc(/C=C/C3CC3)[nH]c(=O)c12 | -0.319% (inactive) | 
Cc1c(C(=O)O)sc2nc(/C=C/c3ccc(N)nc3)[nH]c(=O)c12 | -10.6% (inactive) | 
Cc1c(C(=O)O)sc2nc(/C=C/c3ccccc3O)[nH]c(=O)c12 | -17.6% (inactive) | 
Cc1c(C(=O)O)sc2nc(/C=C/C=C/c3ccccc3)[nH]c(=O)c12 | -4.1% (inactive) | 
Cc1c(C(=O)O)sc2nc(/C=C/c3cccc(F)c3)[nH]c(=O)c12 | 16.6% (inactive) | 
Cc1c(C(=O)O)sc2nc(/C=C/c3ccc4[nH]ccc4c3)[nH]c(=O)c12 | -10.9% (inactive) | 
Cc1c(C(=O)O)sc2nc(/C=C/c3ccccn3)[nH]c(=O)c12 | -6.03% (inactive) | 
Cc1c(C(=O)O)sc2nc(/C=C/c3cccnc3N)[nH]c(=O)c12 | -17.4% [at 12 µM] (inactive) | 
Cc1c(C(=O)O)sc2nc(/C=C/c3ccc4cc[nH]c4c3)[nH]c(=O)c12 | -15% (inactive) | 
Cc1c(C(=O)O)sc2nc(/C=C/c3cccc(C(N)=O)c3)[nH]c(=O)c12 | -7.3% (inactive) | 
Cc1c(C(=O)O)sc2nc(/C=C/c3cccc(C(F)(F)F)c3)[nH]c(=O)c12 | -4.4% (inactive) | 
